The text below walks through data of PubChem BioAssay (Tox21).

Unmarked numbers belong to inactive results. Inconclusive results are not listed. The source made the active and inactive calls. Unless noted, calls follow the shape of the dose curve; as a rule, active = well fitted curve in the direction sought with a large enough effect in the repeat runs; inconclusive = weak or mixed curves; inactive = no such curve, though single readings can be large; an effect the other way counts as inactive or inconclusive.

Assay [1] is described as follows: A CellTox Green Cytotoxicity Assay to monitor cytotoxicity in HEK293 cells - 8 hour (AID 1224884). Also: nearly all actives have a fitted effect of over 35% in size. The essentials: (§1)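 Tox21 screen in HEK293: membrane-impermeant cyanine dye fluoresces on binding dead-cell DNA; compound pinned 5 h post-seeding, plates held at 37 C, signal read repeatedly through 40 h.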
Assay [2] in a line: qHTS RealTime-Glo MT Cell Viability Assay in HepG2 cells - 16 hour (AID 1224885). Also: nearly all actives have a fitted effect of over 50% in size. Also: potency is read from the fitted curve at half-maximal effect. The essentials:
(§2)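 Tox21 10K library screened in qHTS format on HepG2 cells carrying RealTime-Glo reagents. Compounds were added after a 5 h preincubation, and the luminescent signal from continuous culture was measured repeatedly during 40 h treatment.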

Assay [3] can be described thus: qHTS RealTime-Glo MT Cell Viability Assay in HEK293 cells - 24 hour (AID 1224886). Also: nearly all actives have a fitted effect of over 50% in size. Also: potency is read from the fitted curve at half-maximal effect. The essentials: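 Luminescence generated by NanoLuc from substrate produced by living HEK293 cells served as the viability signal. Each value reflects the reading at its stated time point during continuous 40 h compound exposure at 37 C.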
Assay [4] in a line: qHTS RealTime-Glo MT Cell Viability Assay in HEK293 cells - 8 hour (AID 1224887). Also: nearly all actives have a fitted effect of over 50% in size. Also: potency is read from the fitted curve at half-maximal effect. In a few lines: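 HEK293 + NanoLuc + prosubstrate, 600 cells/well; 5 h, 37 C/5% CO2; compound 23 nL in DMSO by pintool; 37 C; luminescence read at 0, 8, 16, 24, 32 and 40 h time points.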
(In qHTS, concentration-response curves come from the screen itself.)

Assay [5] can be described thus: A CellTox Green Cytotoxicity Assay to monitor cytotoxicity in HEK293 cells - 16 hour (AID 1224888). Also: nearly all actives have a fitted effect of over 35% in size. In a few lines: as §1
A short description of assay [6]: qHTS RealTime-Glo MT Cell Viability Assay in HepG2 cells - 0 hour (AID 1224889). Also: nearly all actives have a fitted effect of over 50% in size. In a few lines: as §2
Assay [7] is described as follows: A CellTox Green Cytotoxicity Assay to monitor cytotoxicity in HepG2 cells - 8 hour (AID 1224890). Also: nearly all actives have a fitted effect of over 45% in size. In a few lines:
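Measurements at 0, 8, 16, 24, 32 and 40 h of treatment captured CellTox Green fluorescence in HepG2 cells that had been co-plated with reagent and preincubated 5 h at 37 C/5% CO2.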

A short description of assay [8]: qHTS assay to identify small molecule antagonists of the estrogen receptor alpha (ER-alpha) signaling pathway using the BG1 cell line in the presence of 0.1 nM 17-beta-estradiol - cell viability counter screen (AID 1259241). Also: nearly all actives have a fitted effect of over 40% in size. The essentials: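 Estradiol-stimulated (0.1 nM) VM7Luc4E2 cells exposed to compounds 22 hr; viability measured by fluorescence of cleaved CellTiter-Fluor substrate after 30 min.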

Assay [9] can be described thus: qHTS assay to identify small molecule antagonists of the androgen receptor (AR) signaling pathway using the MDA cell line in the presence of 0.5 nM R1881 - cell viability counter screen (AID 1259242). Also: nearly all actives have a fitted effect of over 45% in size. In a few lines: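 Concentration-response screen of compounds for toxicity in MDA-kb2 reporter cells: 16 hr at 37C with 0.5 nM R1881, endpoint live-cell protease fluorescence measured in the reporter wells.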

The target of assay [10] is Androgen receptor (Homo sapiens) (UniProt P10275). In words: qHTS assay to identify small molecule antagonists of the androgen receptor (AR) signaling pathway using the MDA cell line in the presence of 0.5 nM R1881 (AID 1259243). Also: nearly all actives have a fitted effect of over 50% in size. Also: potency is read from the fitted curve at half-maximal effect. The essentials:
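With R1881 held at 0.5 nM (final), compound effects on MMTV-luciferase expression in MDA-kb2 cells were scored by luminescence after a 16 hr, 37C incubation.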

Assay [11] is described as follows: qHTS assay to identify small molecule HDAC inhibitors (AID 1259364).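 Also: wild-type HCT-116 cells with endogenous class I/II HDAC activity; top concentration of the series differs between compounds; nearly all actives have a fitted effect of over 45% in size.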 The essentials: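 Screening used wild-type human colon HCT-116 cells incubated overnight, dosed with compounds for 2 hours, and assayed with a homogeneous luminogenic HDAC I/II reagent for 30 minutes at room temperature.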
The nature of assay [12]: qHTS assay to identify small molecule HDAC inhibitors - cell viability counter screen (AID 1259365). The essentials:
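After overnight seeding at 1,500 cells per well, wild-type HCT-116 cultures took up compounds in DMSO for 2hr at 37 C. Viable cell content came from luminescence with CellTiter-Glo.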

A short description of assay [13]: qHTS assay to identify small molecule agonists of the sonic hedgehog signaling (Shh) pathway - cell viability counter screen (AID 1259366). Also: nearly all actives have a fitted effect of over 50% in size. In a few lines: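 Same-well cytotoxicity read. Gli1-Luc reporter 3T3 cells; compounds 24hr, 37C/5% CO2; CellTiter-Fluor fluorescence.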
Assay [14] can be described thus: qHTS assay to identify small molecule antagonists of the sonic hedgehog signaling (Shh) pathway - cell viability counter screen (AID 1259367). Also: nearly all actives have a fitted effect of over 55% in size. The essentials:
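CellTiter-Fluor signal in conditioned medium-stimulated 3T3 Gli1-Luc cells, 23 hr compound exposure, 37C.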

Assay [15] is described as follows: qHTS assay to identify small molecule agonists of the sonic hedgehog signaling (Shh) pathway (AID 1259368; calls by dose curve;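 also: NIH/3T3-derived 3T3Gli1-Luc cells carrying a stable Gli1-driven firefly luciferase reporter; series mostly up to about 92 µM; nearly all actives have a fitted effect of over 15% in size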). The essentials:
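Hedgehog pathway agonism scored by increased firefly luciferase luminescence in 3T3Gli1-Luc cells treated 24 hr at 37 C; detection used a 30 min room-temperature reagent incubation.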

The nature of assay [16]: qHTS assay to identify small molecule antagonists of the sonic hedgehog signaling (Shh) pathway (AID 1259369; calls by dose curve; also: nearly all actives have a fitted effect of over 45% in size; also: potency is read from the fitted curve at half-maximal effect). The essentials: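 NIH/3T3 stable Gli1-Luc clone, 2,000 cells/well, 4hr settle; cpd + conditioned medium 24hr; Luc reagent 30min RT; luminescence.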
Assay [17] concerns the target Estrogen receptor beta (Homo sapiens) (UniProt Q92731). In words: qHTS assay to identify small molecule agonists of the estrogen receptor beta (ER-beta) signaling pathway (AID 1259377; active = well fitted activation curve with a large enough effect in the signal ratio in the repeat runs, not every such curve was filed as active; the % refers to the signal ratio). In a few lines:
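Read-out: beta-lactamase FRET fluorescence. Cell line: ER-beta-UAS-bla HEK293T in 2% charcoal-stripped FBS. Exposure: 16 hr at 37C. Substrate step: 2 h at room temperature.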

Assay [18] has the same target. The assay can be described thus: qHTS assay to identify small molecule antagonists of the estrogen receptor beta (ER-beta) signaling pathway (AID 1259378; active = well fitted inhibition curve with a large enough effect in the signal ratio in the repeat runs, not every such curve was filed as active; the % refers to the signal ratio; also: potency is read from the fitted curve at half-maximal effect). The essentials: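 Antagonist mode: compounds added to beta-lactamase reporter HEK293T ER-beta-UAS cells stimulated with E2 (1nM final), 16 hr at 37C. LiveBLAzer B/G FRET substrate, 2 hours room temperature, fluorescence read-out.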

For assay [19], the target named is Estrogen receptor (Homo sapiens) (UniProt P03372). In words: qHTS assay to identify small molecule antagonists of the estrogen receptor alpha (ER-alpha) signaling pathway using the BG1 cell line in the presence of 0.1 nM 17-beta-estradiol (AID 1259244). Also: nearly all actives have a fitted effect of over 50% in size. In a few lines:
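Compounds were tested against 0.1 nM (final) 17beta-estradiol in VM7Luc4E2 cells, which express full-length ER-alpha and an ERE-luciferase reporter; luminescence was recorded following 22 h exposure.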

Sequence of Androgen receptor (Homo sapiens) (P10275 whole entry, looked up): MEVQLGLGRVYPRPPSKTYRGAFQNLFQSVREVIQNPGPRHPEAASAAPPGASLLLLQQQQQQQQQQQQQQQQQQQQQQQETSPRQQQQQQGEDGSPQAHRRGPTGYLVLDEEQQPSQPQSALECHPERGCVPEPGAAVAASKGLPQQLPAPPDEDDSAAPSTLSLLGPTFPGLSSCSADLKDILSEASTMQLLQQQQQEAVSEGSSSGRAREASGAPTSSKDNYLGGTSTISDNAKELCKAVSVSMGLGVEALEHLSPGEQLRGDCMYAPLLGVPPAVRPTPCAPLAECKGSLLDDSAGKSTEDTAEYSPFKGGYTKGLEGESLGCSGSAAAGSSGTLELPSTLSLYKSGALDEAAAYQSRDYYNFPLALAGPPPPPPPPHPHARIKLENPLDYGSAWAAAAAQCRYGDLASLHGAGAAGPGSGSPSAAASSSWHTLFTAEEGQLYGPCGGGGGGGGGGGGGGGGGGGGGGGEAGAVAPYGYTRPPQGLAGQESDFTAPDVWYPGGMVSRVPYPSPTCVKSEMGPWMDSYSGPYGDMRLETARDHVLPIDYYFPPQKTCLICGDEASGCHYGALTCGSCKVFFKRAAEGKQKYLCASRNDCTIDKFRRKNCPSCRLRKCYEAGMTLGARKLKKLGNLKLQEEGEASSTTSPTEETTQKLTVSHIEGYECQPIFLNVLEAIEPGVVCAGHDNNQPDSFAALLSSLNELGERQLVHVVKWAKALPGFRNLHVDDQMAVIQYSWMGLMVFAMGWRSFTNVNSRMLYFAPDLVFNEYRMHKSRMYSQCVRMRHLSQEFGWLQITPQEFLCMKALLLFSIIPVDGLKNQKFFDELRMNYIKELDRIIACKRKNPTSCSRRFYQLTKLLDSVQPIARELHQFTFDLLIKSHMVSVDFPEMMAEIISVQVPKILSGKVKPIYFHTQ
Sequence of Estrogen receptor beta (Homo sapiens) (Q92731 whole entry, looked up): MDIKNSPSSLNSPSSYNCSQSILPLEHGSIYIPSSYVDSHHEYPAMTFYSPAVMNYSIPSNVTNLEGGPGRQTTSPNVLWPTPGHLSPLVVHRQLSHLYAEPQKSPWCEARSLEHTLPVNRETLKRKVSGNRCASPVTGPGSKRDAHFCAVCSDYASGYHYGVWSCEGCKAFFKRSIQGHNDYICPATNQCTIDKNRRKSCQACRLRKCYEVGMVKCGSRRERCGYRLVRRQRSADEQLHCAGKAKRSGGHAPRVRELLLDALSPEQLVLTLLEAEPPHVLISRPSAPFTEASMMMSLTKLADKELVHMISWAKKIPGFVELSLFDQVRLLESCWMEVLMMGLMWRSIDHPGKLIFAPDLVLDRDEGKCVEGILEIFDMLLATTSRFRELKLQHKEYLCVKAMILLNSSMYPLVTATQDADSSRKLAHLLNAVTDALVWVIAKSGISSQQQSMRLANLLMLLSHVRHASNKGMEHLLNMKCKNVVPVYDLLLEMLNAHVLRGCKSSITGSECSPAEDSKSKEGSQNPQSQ
Sequence of Estrogen receptor (Homo sapiens) (P03372 whole entry, looked up): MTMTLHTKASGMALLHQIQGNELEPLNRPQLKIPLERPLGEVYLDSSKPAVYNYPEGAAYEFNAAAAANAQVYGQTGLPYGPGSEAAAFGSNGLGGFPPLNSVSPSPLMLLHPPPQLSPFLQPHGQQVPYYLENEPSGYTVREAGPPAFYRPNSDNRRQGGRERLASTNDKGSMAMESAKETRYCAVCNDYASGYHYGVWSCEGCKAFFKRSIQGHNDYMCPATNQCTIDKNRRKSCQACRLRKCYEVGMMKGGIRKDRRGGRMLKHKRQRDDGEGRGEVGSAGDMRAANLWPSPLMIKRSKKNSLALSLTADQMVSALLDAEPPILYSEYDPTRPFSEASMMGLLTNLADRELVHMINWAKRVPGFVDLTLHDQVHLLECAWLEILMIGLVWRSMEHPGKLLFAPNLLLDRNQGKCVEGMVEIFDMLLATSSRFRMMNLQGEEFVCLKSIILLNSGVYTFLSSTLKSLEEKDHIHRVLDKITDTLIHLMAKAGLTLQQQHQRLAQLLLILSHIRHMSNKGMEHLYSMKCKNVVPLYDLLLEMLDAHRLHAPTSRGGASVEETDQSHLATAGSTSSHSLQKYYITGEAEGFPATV

On to `CC(CC(C)(C)C)CC(C)(C)CC(C)(C)C` (stereo not drawn), for which the Potency result in assay [1], in assay [2], in [3], in [4], in assay [5] and in assay [6] was “inactive” in each case. Also, the Potency entry in assay [7], in assay [8], in assay [9], in [10], in assay [11] and in [12] was “inactive” each time. Moreover, the Potency entry in assay [13], in assay [14], in assay [15], in [16] and in assay [18] was “inactive” each time. The outcome in assay [17] was inactive.

In the case of `O=C(CCCCCCCCc1cccnc1)N1CCC(C=C(c2ccccc2)c2ccccc2)CC1`, the Potency entry in assay [1], in [5], in assay [6], in [7], in [8] and in assay [11] was “inactive” each time. Moreover, the Potency entry in [12], in assay [14] and in assay [15] was “inactive” in each case. The Potency was 49 µM (active) in assay [2]; 21.9 µM (active) in assay [3]; 21.9 µM (active) in assay [4]; 27.3 µM (active) in [10]; 17.2 µM (active) in assay [16]; 15.4 µM (active) in assay [18]. Besides, in assay [17], the call was inactive.

`C=C(C)C1CCC(C)CC1O` (stereo not drawn): the Potency result in assay [1], in assay [2], in assay [3], in assay [4], in assay [5] and in assay [6] was “inactive” throughout. Further, the Potency entry in assay [7], in assay [8], in assay [9], in [11], in [12] and in [14] was “inactive” throughout. Besides, the Potency entry in assay [15] and in assay [16] was “inactive” each time.

On to `Nc1ccc2c(S(=O)(=O)O)cccc2c1S(=O)(=O)O`, for which the Potency result in [1], in assay [2], in assay [3], in assay [4], in [5] and in [6] was “inactive” throughout. Further, the Potency result in assay [7], in assay [8], in [9], in assay [10], in assay [11] and in [12] was “inactive” each time. The Potency result in assay [13], in [14], in assay [15] and in assay [16] was “inactive” each time.

As for `CCN(CC)c1ccc(C=O)c(O)c1`, the Potency entry in assay [1], in [2], in [3], in assay [4], in [5] and in assay [6] was “inactive” each time. For the same molecule, the Potency entry in [7], in [8], in assay [9], in [19], in assay [11] and in assay [12] was “inactive” throughout. Further, the Potency result in [14], in [15] and in [16] was “inactive” throughout.

As for `COC(=O)c1ccc([N+](=O)[O-])cc1`, the Potency result in assay [1], in assay [2], in [3], in assay [4], in assay [5] and in assay [6] was “inactive” in each case. The Potency result in assay [7], in assay [8], in assay [9], in assay [10], in assay [11] and in assay [14] was “inactive” in each case. Moreover, the Potency entry in assay [15] and in assay [16] was “inactive” throughout.

Turning to `CC1(C)[C@H]2CC[C@]1(C)C(=O)C2`, the Potency result in assay [1], in [2], in [3], in assay [4], in assay [5] and in assay [6] was “inactive” throughout. Further, the Potency entry in assay [7], in [8], in [9], in assay [19], in assay [11] and in assay [12] was “inactive” each time. Moreover, the Potency result in assay [14], in assay [15] and in assay [18] was “inactive” each time.
